Screens: PubChem BioAssay, National Center for Advancing Translational Sciences (NCATS)
Rows were chosen to be rich in hits. Some 9.2% of all compounds tested hit in one or more screens of this group.
SMN2 splice up – qHTS Assay for Enhancers of SMN2 Splice Variant Expression. Potency, µM (series often up to 46.1 µM), inactives show at the highest dose activity change, positive = activation, most hits filed as activators. AID 1458, 2008. actives 2.8% (n = 210,000). HEK293 SMN2-luciferase splicing reporter, luminescence, 30-36 h; note: % of control where 0% means no effect; nearly all actives have a fitted effect of over 55% in size
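HEK293 cells carry an SMN2 […]–luciferase reporter in which exon 7 inclusion puts luciferase in frame. Cells were plated 10-12 h before compound addition, then incubated 30-36 h at 37C. ONE-Glo luminescence was read; sodium butyrate at 4.5 mM final served as control.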
ELG1 repair inh – qHTS screen for small molecules that inhibit ELG1-dependent DNA repair in human embryonic kidney (HEK293T) cells expressing luciferase-tagged ELG1 | Potency, µM (highest dose often 46.1 µM), inactives show top-dose activity change, negative = inhibition, actives largely listed as inhibitors | HEK293T ELG1-luciferase reporter, luminescence, 16 h; DNA damage induced by 5-fluorouridine | actives 2.3% (n = 330,000); note: % is set by controls: 0 for no effect and ±100 for the full control effect; nearly all actives have a fitted effect of over 55% in size
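Reporter activity after DNA damage by 5-fluorouridine is monitored. Compound-treated cells incubate 16 hr at 37 °C, then ONE-Glo is added for 30 min before luminescence reading.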
NPC1 prom act – qHTS Assay for NPC1 Promoter Activators; Huh7 NPC1 promoter luciferase reporter, 24 h; AID 485313, 2010; Potency, µM (series often up to 9.22 µM), for the others: at the highest dose activation, actives largely listed as activators; actives 2.4% (n = 320,000); note: % of control where 0% means no effect; nearly all actives have a fitted effect of over 60% in size
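Quantitative HTS used a cell-based reporter: Huh7 cells stably bearing the NPC1 promoter upstream of luciferase were treated with compounds for 24 h, and promoter activation was read as luminescence.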
ELG1 genotox – qHTS screen for small molecules that induce genotoxicity in human embryonic kidney (HEK293T) cells expressing luciferase-tagged ELG1. Potency, µM (doses to about 46 µM), for inactives: at the top dose activity change, positive = activation, most hits filed as activators. AID 504466, 2011. actives 1.3% (n = 330,000). HEK293T ELG1-luciferase reporter, luminescence, 16 h; note: % of control where 0% means no effect; nearly all actives have a fitted effect of over 60% in size
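ELG1-luciferase HEK293T cells, 2,000/well; compound pinned in; 16 hr, 37 °C, 5% CO2; ONE-Glo, 30 min RT; luminescence on CCD imager.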
FLuc counter – qHTS profiling assay for firefly luciferase inhibitor/activator using purifed enzyme and Km concentrations of substrates (counterscreen for miR-21 project); actives 6.9% (n = 360,000); AID 588342, 2011; purified FLuc, Km substrates, luminescence inhibition; Luciferin 4-monooxygenase (Photinus pyralis), P08659; Potency, µM (series often up to 57.5 µM), inactives show at the top dose activity change, negative = inhibition, most hits filed as inhibitors;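 note: plate controls were vehicle for no effect and reference inhibitor for full effect; nearly all actives have a fitted effect of over 55% in size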
Target sequence (P08659 whole entry, looked up): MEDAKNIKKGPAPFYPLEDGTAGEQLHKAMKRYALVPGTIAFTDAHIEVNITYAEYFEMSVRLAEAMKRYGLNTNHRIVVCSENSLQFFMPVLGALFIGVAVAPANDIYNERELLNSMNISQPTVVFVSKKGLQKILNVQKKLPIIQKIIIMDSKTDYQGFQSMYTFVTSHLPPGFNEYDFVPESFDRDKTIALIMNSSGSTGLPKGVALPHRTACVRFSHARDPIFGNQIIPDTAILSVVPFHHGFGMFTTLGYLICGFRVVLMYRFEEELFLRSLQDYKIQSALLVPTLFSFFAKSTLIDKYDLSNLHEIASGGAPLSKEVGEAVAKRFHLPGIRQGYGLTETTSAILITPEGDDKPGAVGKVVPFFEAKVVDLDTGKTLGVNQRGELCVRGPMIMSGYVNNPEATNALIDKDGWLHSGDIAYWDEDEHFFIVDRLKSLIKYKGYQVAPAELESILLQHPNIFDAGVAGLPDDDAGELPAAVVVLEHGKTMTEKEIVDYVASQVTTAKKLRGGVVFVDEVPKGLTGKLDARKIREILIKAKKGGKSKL
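Biochemical qHTS of compounds, final roughly 60 µM downward over six points, against 10 nM purified firefly luciferase using Km concentrations of substrates (10 uM D-luciferin, 10 uM ATP) in Tris acetate pH 7.5 buffer; luminescence output.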
Rab9 prom act – qHTS Assay for Rab9 Promoter Activators | Potency, µM (highest dose often 9.22 µM), for inactives: top-dose activation, negative = inhibition, most hits filed as activators | Huh7 Rab9 promoter-luciferase reporter, luminescence, 24 h | actives 2.8% (n = 320,000); note: % of control where 0% means no effect; nearly all actives have a fitted effect of over 60% in size
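Luminescence from Amplite-detected luciferase (10 minutes, ambient) reports Rab9 promoter activation. Before that, stable Rab9-luciferase Huh7 cells (1500/well, reduced-serum OP-MEM I plus 10% FBS) were exposed to compound for 24 hours at 37C.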
* marks the source's active call; other numbers are inactive results; ? = inconclusive; . = not tested or not shown; [ ] = dose if it differs, or a comment. Calls come from the whole dose curve; as a rule, active = well fitted curve in the direction sought with a large enough effect; inconclusive = small, poorly fitted or top-dose-only effect, or another doubt; inactive = no such curve, though single readings can be large; an effect the other way counts as inactive or inconclusive. Potency is the fitted concentration of half-maximal effect.

SMILES | SMN2 splice up | ELG1 repair inh | NPC1 prom act | ELG1 genotox | FLuc counter | Rab9 prom act
COc1cccc(/C=C2\SC(=S)N(c3cccnc3)C2=O)c1OC | 10.1% | -13.2% | -1.4% | -0.4% | 2.39µM* | -3.9%
COc1cccc(NC(=O)Nc2cc(C)on2)c1 | . | ? | 27.4% | 7.5% | ? | 23.2%
COc1cc(C(=O)Nc2ccc(C)cn2)c([N+](=O)[O-])cc1OC | 2.7% | 8.1% | -9.2% | 2.3% | -0.1% | -0.5%
Cc1cc(C(=O)COC(=O)c2ccc(O)cc2O)c(C)n1C(C)C | . | -18.8% | 3.55µM* | 12.5% | 4.78µM* | 3.55µM*
Cc1c(C(=O)NC2CCS(=O)(=O)C2)oc2ccccc12 (stereo not given) | . | 1.6% | -1.2% | -3.2% | 2.8% | 2.3%
Nc1cccc(C(=O)OCC(=O)c2ccccc2)c1 | 10µM* | ? | 3.16µM* | ? | 1.35µM* | 3.55µM*
CCOc1ccc(NC(=O)Cc2ccccc2)cc1 | 8.91µM* | ? | 3.55µM* | ? | 21.3µM* | 2.82µM*
NS(=O)(=O)c1cccc(NC(=O)COC(=O)c2ccccc2SCC(=O)N2CCCC2)c1 | . | -18.1% | . | -3.3% | . | .
O=C(O)CC(CC(=O)Nc1ccc(-n2ccc(C(F)(F)F)n2)cc1)c1ccccc1 (stereo not given) | . | -2.1% | 1.7% | 2.5% | 3.2% | -2.6%
COc1ccc(/C=C/c2nnc(NC(=O)c3ccco3)s2)cc1 | . | 0.9% | -7.7% | 6.9% | 2.69µM* | -1.6%
CCOC(=O)c1cc2c(=O)n3ccccc3nc2n(CC2CCCO2)c1=NC(=O)c1cc(C)cc(C)c1 (stereo not given) | ? | . | . | . | 1.8% | .
Clc1cccc(Cl)c1-c1noc(-c2ccno2)n1 | . | 19.4% | -2.9% | 2.5% | -0.1% | -0.8%
Cc1ccccc1C(=O)NC1CCN(Cc2nnnn2CCc2ccccc2)CC1 | -1.5% | -3.4% | 0.7% | -2.2% | 3.3% | 1.5%
COc1cc(OC)cc(C(=O)NNC(=O)c2ccccn2)c1 | . | ? | -4.4% | ? | 3.1% | -3.9%
Cc1ccc(CONC(=O)c2ccccc2)cc1 | . | ? | ? | ? | 15.1µM* | ?
Cc1cccc(-c2nnc(-c3ccccc3)o2)c1 | 11.2µM* | ? | ? | 8.2µM* | 9.53µM* | ?
CCC(C)Nc1nc(-c2ccc3c(c2)NC(=O)CO3)cs1 (stereo not given) | 1.5% | ? | 21.0% | 11.3% | 16.9µM* | ?
Cc1ccc(-n2cc(-c3ccccc3)[nH]c2=O)cc1F | 25.1µM* | ? | 3.16µM* | ? | ? | 3.16µM*
CCOCCCN(C)C1CCN(C(=O)c2oc3ccccc3c2NC(=O)c2ccc(F)cc2)CC1 | . | 1.4% | -0.2% | 2.6% | 0.3% | -7.5%
O=C(O)COc1ccc(C(=O)Cc2ccc3c(c2)OCCCO3)c(O)c1 | -21.8% | 4.7% | -2.9% | -2.8% | 26.9µM* | -3.0%
COc1ccc(OC)c(Nc2ncnc3sc(-c4ccccc4)cc23)c1 | 11.3% | -25.8% | 1.9% | -0.6% | ? | -6.1%
COc1ccc(C(=O)NNC(=O)c2ccccn2)cc1 | 2.51µM* | ? | 0.316µM* | 0.146µM* | 0.0849µM* | 0.316µM*
Cc1ccc(C(=O)Nc2sc(C(=O)N(C)C)c(C)c2C#N)cc1 | 26.3% | 0.9% | -1.1% | 8.6% | ? | -2.0%
Cc1ccc(C(=O)O)cc1Nc1nc2ccccc2n2nnnc12 | ? | . | . | . | 16.9µM* | .
Cn1c(=O)n(C)c2cc(NS(=O)(=O)c3ccccc3)ccc21 | . | ? | -3.9% | 18.3µM* | 2.7% | 4.2%
SMILES | SMN2 splice up | ELG1 repair inh | NPC1 prom act | ELG1 genotox | FLuc counter | Rab9 prom act
COc1ccccc1/C=N/NC(=O)c1cccc(NC(=O)c2ccccc2C)c1 | . | -0.4% | -3.2% | -17.8% | 15.1µM* | 1.1%
Fc1ccc(Nc2ccc3ccccc3n2)c(F)c1 | 5.01µM* | ? | 0.398µM* | 0.82µM* | 0.757µM* | 0.126µM*
O=C(CSc1nc2ccc(Nc3nc(N4CCOCC4)nc(N4CCOCC4)n3)cc2s1)Nc1ccccc1F | . | 2.59µM* | -6.9% | -1.3% | 0.3% | -15.3%
O=C(/C=C/N1CCOCC1)c1cc2ccccc2o1 | 11.2µM* | ? | 3.55µM* | ? | 9.53µM* | 3.98µM*
COC(=O)c1c(-n2c(C)cc(C=O)c2C)sc2c1CCCC2 | -20.6% | 5.9% | -3.5% | 1.2% | 12µM* | 1.8%
Cc1ccc(-c2nc(-c3ccncc3)no2)cc1 | . | ? | 0.891µM* | 3.66µM* | 1.69µM* | 1µM*
Nc1nonc1-c1nc2ccccc2[nH]1 | ? | ? | -1.4% | -0.2% | -4.7% | -3.2%
O=C(OCC(=O)c1ccc[nH]1)c1ccc(Br)cc1 | . | 23.0% | -0.3% | 3.2% | ? | 3.0%
CCc1ccccc1Nc1nn2c(=O)c3ccc(C(=O)NCc4cccs4)cc3nc2s1 | . | . | -12.5% | . | -8.4% | 0.7%
CCOC(=O)C1CCCN(S(=O)(=O)Cc2ccc(Cl)cc2)C1 (stereo not given) | . | 3.4% | -0.3% | -0.3% | -0.5% | -3.7%
O=C(CSc1cccs1)Nc1ccc2ccccc2c1 | 8.9% | ? | ? | ? | 21.3µM* | ?
CCn1c(C)nc2cc(C(=O)NNC(=S)Nc3ccccc3)ccc21 | 8.5% | ? | 0.447µM* | 10.3µM* | 12µM* | 0.794µM*
Cc1ccccc1Nc1nc(N)nc(COC(=O)c2ccc([N+](=O)[O-])o2)n1 | . | 22.0% | 0.5% | 2.9% | 3.5% | -0.1%
O=c1cc(-c2cccc(O)c2)oc2ccc(O)cc12 | 14.1µM* | . | . | . | . | .
C=CCNc1nc2ccccc2nc1NS(=O)(=O)c1ccc(Cl)cc1 | . | -2.9% | -3.3% | -17.5% | 8.0% | -5.2%
Cn1c(SCC(=O)c2ccccc2)nnc1-c1ccccn1 | . | ? | ? | ? | 16.9µM* | 3.55µM*
COCCNC(=O)c1ccc2c3n(nc2c1)-c1ccc(Cl)cc1CO3 | . | ? | 1.41µM* | ? | 8.49µM* | 3.55µM*
CCOc1ccccc1N=Cc1c(O)c2ccccc2oc1=O | . | 6.6% | 1.6% | 0.9% | ? | 9.3%
O=C(Nc1ccc(CN2CCOCC2)cc1)c1cc2ccccn2n1 | ? | ? | 0.316µM* | ? | 1.2µM* | 0.447µM*
Cc1ccc(NC(=O)N2CCCc3ccccc32)cc1 | . | 11.3% | 10.5% | 7.0% | ? | 16.6%
